Assay results: PubChem BioAssay AID602252 (Broad Institute, 2012)
The whole screen tested about 300,000 compounds, of which about 2,700 (0.9%) were called active.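 The calls were made as follows: active = mean inhibition of at least 30% with at least half of replicates also reaching 30%; inconclusive = no clear call, values can overlap the other calls; inactive = the rest.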 The sample as a whole holds a higher share of actives than the screen did.

target: Golgi-associated PDZ and coiled-coil motif-containing protein (Homo sapiens) (UniProt Q9HD26); test: blockade of CAL PDZ-reporter peptide interaction – biochemical, fluorescence polarization, untagged CAL PDZ, HTS, primary screen (AID 602252); details: purified CAL PDZ, TMR-peptide fluorescence polarization, 1 h; at 24.9 µM; stronger effect = higher value;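 also: 0% = DMSO neutral control and 100% = excess unlabeled competitor peptide PRC23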

Question: `Cc1ccc(-n2c(O)c(C=NCC3CCCO3)c(=O)[nH]c2=O)c(C)c1` (stereo not given) was tested. Which inhibition did it give?
Answer: 62.7% (active)

Question: How did the inhibition turn out when `CC(=O)OC1C2(CC3N4C(=O)C5(CO)SSC4(CC31O)C(=O)N5C)OC(C)C(C)(C)C2=O` (stereo not given) was run?
Answer: 1.68% (inactive)

Question: How did the inhibition turn out when `CC(=NCC1CCCO1)c1c(O)n(-c2ccccc2)c(=O)[nH]c1=O` (stereo not given) was run?
Answer: -0.888% (inactive)

Question: With `COc1ccccc1-n1c(O)c(C=NC2CC2)c(=O)[nH]c1=O` as the molecule, how does the inhibition read?
Answer: -5.85% (inactive)

Question: With `CCOC(=O)CC(SP1(=S)OCC2(CCCCO2)C(C2CCCCO2)O1)C(=O)OCC` (stereo not given) as the molecule, how does the inhibition read?
Answer: 0.015% (inactive)

Question: `CC12CCC(O)CC1CCC1C2CCC2(C)C(C(=O)CC(O)C(F)(F)F)CCC12` (stereo not given) was tested. Which inhibition did it give?
Answer: -6.37% (inactive)

Question: Which inhibition does the source give for `Cc1cc(C=C2C(=O)NC(=O)NC2=O)c(C)n1-c1ccncc1` here?
Answer: 49.2% (active)

Question: With `CCOC(=O)C1(c2ccccc2)CCN(CC(O)c2ccc(NC(C)=O)cc2)CC1` (stereo not given) as the molecule, how does the inhibition read?
Answer: -0.121% (inactive)

Question: `COC1C(O)C(C)OC(OC2CCC3(C=O)C(CCC4C3CCC3(C)C(C5=CC(=O)OC5)CCC43O)C2)C1O` (stereo not given) was tested. Which inhibition did it give?
Answer: -0.006% (inactive)

Question: For `Cc1ccnc(-n2c(C)cc(/C=C3\C(=O)NC(=S)N(C)C3=O)c2C)c1`, which inhibition is on record?
Answer: -1.9% (inactive)

Question: How did the inhibition turn out when `O=C(c1ccccc1)C(O)(CN1CCCCC1)c1ccccc1` (stereo not given) was run?
Answer: -5.06% (inactive)

Question: With `Cc1ccc(-n2c(C)cc(/C=C3\C(=O)NC(=O)N(C)C3=O)c2C)cc1C` as the molecule, how does the inhibition read?
Answer: 0.186% (inactive)

Question: Which inhibition does the source give for `CC=C(C)C(=O)OC1CCN2CC=C(COC(=O)C(O)(C(C)OC)C(C)(C)O)C12` (stereo not given) here?
Answer: -2.7% (inactive)

Question: Which inhibition does the source give for `CC1C(=O)OC2CCN3CC=C(COC(=O)C(C)(O)C1(C)O)C23` (stereo not given) here?
Answer: 56.3% (active)

Question: `CCC(C)(O)C(=O)OC1C(=O)OC2CC3C(C)=CC(=O)C(O)C3(C)C3C4(O)OCC23C1C(C)C4O` (stereo not given) was tested. Which inhibition did it give?
Answer: -3% (inactive)
